Records with an inconclusive call do not appear. Entries that show only a call come without a potency. The source made the active and inactive calls. Calls come from the whole dose curve.
Potency is the fitted concentration of half-maximal effect.

The assay can be described thus: qHTS assay to identify small molecule antagonists of the estrogen receptor alpha (ER-alpha) signaling pathway - cell viability counter screen (AID 743074).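 Note: HEK293 cells carrying ER-alpha-UAS-bla reporter stimulated with 17beta-estradiol; nearly all actives have a fitted effect of over 45% in size.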 To be noted: ERalpha-bla HEK293 viability, CellTiter-Glo luminescence, 18 h; series mostly up to 69.4 µM. A general note: In qHTS, concentration-response curves come from the screen itself.
As for `Cc1cc(O)c2c(c1)O[C@@]1(C)CC[C@H]3C(C)(C)CCCC34CO[C@@H]2[C@H]41` (stereo not given in full), the Potency entry was “inactive”.

On to `CCN(CC)CCC(=O)N1c2ccccc2Sc2ccc(C(F)(F)F)cc21`, for which the Potency entry is “inactive”.

Regarding `C=C1CC[C@@H]2[C@](C)(CO)[C@H](O)CC[C@@]2(C)[C@@H]1C/C=C1/C(=O)OC[C@H]1O`, the Potency entry is “inactive”.

In the case of `CCN(CC)CCC(=O)N1c2ccccc2Sc2ccc(Cl)cc21`, the Potency result was “inactive”.

Consider `CC(=O)[C@]1(O)Cc2c(O)c3c(c(O)c2[C@@H](O[C@H]2C[C@H](N)[C@H](O)[C@H](C)O2)C1)C(=O)c1c(O)cccc1C3=O`, for which the Potency result is “inactive”.

With `CC(C)N=c1cc2n(-c3ccc(Cl)cc3)c3ccccc3nc-2cc1Nc1ccc(Cl)cc1`, the Potency entry is “inactive”.

Turning to `COc1ccc(C2NC(=S)N3C(c4ccc(OC)c(OC)c4)NC(=S)N23)cc1OC` (stereo not given), the Potency result was “inactive”.

`CO[C@H]1C[C@H](O[C@H]2[C@H](C)O[C@@H](O[C@@H]3/C(C)=C/C[C@@H]4C[C@@H](C[C@]5(C=C[C@H](C)[C@@H](C6CCCCC6)O5)O4)OC(=O)[C@@H]4C=C(C)[C@@H](O)[C@H]5OC/C(=C\C=C\[C@@H]3C)[C@]54O)C[C@@H]2OC)O[C@@H](C)[C@@H]1O`: the Potency was 16.9 µM (active).

Take `CN(C)CCCN1c2ccccc2C(C)(C)c2ccccc21`: the Potency entry was “inactive”.

For `CN(C)C(=O)CCSC(SCCC(=O)O)c1cccc(/C=C/c2ccc3ccc(Cl)cc3n2)c1` (stereo not given), the Potency result was “inactive”.

As to `CC1(S(=O)(=O)O)CC(=O)c2ccccc2C1=O` (stereo not given), the Potency result is “inactive”.

Turning to `CCc1ccc2c(c1)N(CC(C)CN(C)C)c1ccccc1S2` (stereo not given), the Potency result is “inactive”.

As for `OC[C@H]1OC([S-])[C@H](O)[C@@H](O)[C@@H]1O.[Au+]` (stereo not given in full), the Potency entry is “inactive”.

In the case of `C=C1C(=C/C=C2\CCC[C@]3(C)[C@@H]([C@H](C)CCCC(C)(C)O)CC[C@@H]23)C[C@@H](O)C[C@@H]1O`, the Potency is 23.9 µM (active).

Turning to `C#C[C@]1(O)CC[C@H]2[C@@H]3CCC4=C/C(=N/O)CC[C@@H]4[C@H]3CC[C@@]21CC`, the Potency result was “inactive”.

`CCN(CC)CCOc1ccc(-c2nc3cc(Cl)ccc3s2)cc1`: the Potency entry was “inactive”.

Take `CC1=C(/C=C/C(C)=C/C=C/C(C)=C/C(=O)Oc2c(C)c(C)c3c(c2C)CC[C@@](C)(CCC[C@H](C)CCC[C@H](C)CCCC(C)C)O3)C(C)(C)CCC1`: the Potency entry is “inactive”.

Consider `CC(CN1c2ccccc2Sc2ccc(S(=O)(=O)N(C)C)cc21)N(C)C` (stereo not given), for which the Potency result is “inactive”.

In the case of `COc1ccc(C[C@H](N)C(=O)N[C@H]2[C@@H](O)[C@H](n3cnc4c(N(C)C)ncnc43)O[C@@H]2CO)cc1`, the Potency result was “inactive”.

With `COc1cc(-c2ccc(-[n+]3nc(-c4ccccc4)nn3-c3ccc([N+](=O)[O-])cc3)c(OC)c2)ccc1-[n+]1nc(-c2ccccc2)nn1-c1ccc([N+](=O)[O-])cc1`, the Potency was 4.25 µM (active).

Regarding `C=C1C(=O)O[C@H]2[C@H]1CC/C(C)=C\CC[C@@]1(C)O[C@@H]21`, the Potency result was “inactive”.

On to `CC(C)(C)NC[C@H](O)COc1ccccc1C1CCCC1`, for which the Potency entry is “inactive”.

In the case of `CC(=O)Oc1cc(C)c(OC(C)=O)c2ccccc12`, the Potency entry was “inactive”.

For `C=C1CC[C@H](O)CC1=C/C=C1\CCC[C@]2(C)[C@@H]([C@H](C)CCCC(C)(C)O)CC[C@@H]12`, the Potency is 23.9 µM (active).

For `C[C@@H]1CCC2[C@@H](C)[C@@H](O)O[C@@H]3O[C@@]4(C)CC[C@@H]1[C@@]23OO4` (stereo not given in full), the Potency entry was “inactive”.

`CN1CCN(CCCN2c3ccccc3Sc3ccccc32)CC1`: the Potency entry was “inactive”.

For the molecule `OCCN1CCN(CC/C=C2/c3ccccc3Sc3ccc(Cl)cc32)CC1`, the Potency result is “inactive”.

With `CCCCCCOc1ccc(C(=N)N(CCCC)CCCC)c2ccccc12`, the Potency was 9.52 µM (active).

In the case of `Clc1cc(Cl)c(OCC#CI)cc1Cl`, the Potency entry is “inactive”.

`C[C@H]1[C@@H](OC(=O)CCC(=O)O)O[C@@H]2OC3(C)CC[C@H]4[C@H](C)CC[C@@H]1[C@@]24OO3`: the Potency entry was “inactive”.

`CCN(CC)c1ccc(C(=C2C=CC(=[N+](CC)CC)C=C2)c2ccccc2)cc1`: the Potency is 4.77 µM (active).

Turning to `CCCCC(=O)OCC(=O)[C@]1(O)Cc2c(O)c3c(c(O)c2[C@@H](O[C@H]2C[C@H](NC(=O)C(F)(F)F)[C@H](O)[C@H](C)O2)C1)C(=O)c1c(OC)cccc1C3=O`, the Potency entry is “inactive”.

As for `CSc1nc2cc(Oc3cccc(Cl)c3Cl)c(Cl)cc2[nH]1`, the Potency is 23.9 µM (active).

Take `CN1CCCC(CN2c3ccccc3Sc3ccccc32)C1` (stereo not given): the Potency result is “inactive”.

For `S=C1SCN(Cc2ccccc2)CN1Cc1ccccc1`, the Potency result is “inactive”.

These data come from PubChem BioAssay (Tox21).
